Only a selection was taken, and hits are over-represented in it overall.
KDM5B inhibitor – inhibitors of human KDM5B histone demethylase; Q9UGL1; KDM5B demethylase, FDH-coupled NADH fluorescence (FDH is formaldehyde dehydrogenase); Potency, µM (top dose mostly 57.7 µM), hits mostly inhibitors; hit rate 2.6% among 220,000; active means well fitted inhibition curve with a large enough effect; further: nearly all actives have a fitted effect of over 70% in size
Target sequence (Q9UGL1 whole entry, looked up): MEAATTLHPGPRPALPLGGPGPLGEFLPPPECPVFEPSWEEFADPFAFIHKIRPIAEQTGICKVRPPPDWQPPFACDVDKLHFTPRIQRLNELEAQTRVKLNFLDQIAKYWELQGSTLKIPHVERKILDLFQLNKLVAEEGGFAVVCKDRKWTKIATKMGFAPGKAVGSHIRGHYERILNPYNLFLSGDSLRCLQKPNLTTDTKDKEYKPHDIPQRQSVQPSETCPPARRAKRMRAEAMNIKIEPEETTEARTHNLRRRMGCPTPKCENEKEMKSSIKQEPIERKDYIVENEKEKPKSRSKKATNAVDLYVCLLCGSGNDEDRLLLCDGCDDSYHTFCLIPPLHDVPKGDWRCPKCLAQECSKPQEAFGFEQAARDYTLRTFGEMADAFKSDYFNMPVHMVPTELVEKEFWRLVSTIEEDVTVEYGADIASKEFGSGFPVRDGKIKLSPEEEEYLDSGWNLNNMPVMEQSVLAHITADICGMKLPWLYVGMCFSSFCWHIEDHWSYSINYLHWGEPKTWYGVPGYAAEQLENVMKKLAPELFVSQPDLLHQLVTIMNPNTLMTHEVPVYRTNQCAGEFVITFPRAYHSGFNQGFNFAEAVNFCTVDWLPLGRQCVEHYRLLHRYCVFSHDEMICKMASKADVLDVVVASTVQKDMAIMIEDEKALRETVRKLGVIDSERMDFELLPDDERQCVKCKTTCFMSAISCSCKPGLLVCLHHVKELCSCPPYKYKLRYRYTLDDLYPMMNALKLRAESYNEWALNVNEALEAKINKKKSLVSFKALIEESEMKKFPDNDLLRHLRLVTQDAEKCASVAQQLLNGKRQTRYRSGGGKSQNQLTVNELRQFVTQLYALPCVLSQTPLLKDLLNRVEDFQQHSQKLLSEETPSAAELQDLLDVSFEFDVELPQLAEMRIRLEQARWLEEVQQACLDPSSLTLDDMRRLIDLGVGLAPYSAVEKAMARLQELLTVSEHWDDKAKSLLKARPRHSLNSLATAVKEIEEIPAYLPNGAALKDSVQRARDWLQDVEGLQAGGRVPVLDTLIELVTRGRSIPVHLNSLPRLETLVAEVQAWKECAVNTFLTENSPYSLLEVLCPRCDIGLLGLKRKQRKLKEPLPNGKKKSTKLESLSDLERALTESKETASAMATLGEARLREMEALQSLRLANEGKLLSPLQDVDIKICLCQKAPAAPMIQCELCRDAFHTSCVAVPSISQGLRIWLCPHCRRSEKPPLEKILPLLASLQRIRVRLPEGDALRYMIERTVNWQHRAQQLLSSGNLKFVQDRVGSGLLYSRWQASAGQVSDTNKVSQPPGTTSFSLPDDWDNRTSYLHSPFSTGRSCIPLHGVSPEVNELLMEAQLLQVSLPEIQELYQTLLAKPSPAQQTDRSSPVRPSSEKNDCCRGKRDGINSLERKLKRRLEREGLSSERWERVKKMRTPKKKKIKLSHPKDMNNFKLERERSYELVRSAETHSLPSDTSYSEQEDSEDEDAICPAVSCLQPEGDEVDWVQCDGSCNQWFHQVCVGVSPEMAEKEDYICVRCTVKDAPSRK
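Compound dilutions met 200 nM (final) KDM5BΔAP for 10 min at room temperature before substrate addition. The substrate mix held 12.5 µM H3K4me3 with cofactors 25 µM α-ketoglutarate and 50 µM Fe²⁺. NADH signal gain over 30 min defined activity.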
Hits are given with their value; - = inactive.

SMILES	KDM5B inhibitor
O=C(Nc1nc(-c2ccc(Br)s2)cs1)C1CCN(C(=O)C2CC2)CC1	-
O=C(NCc1ccc(F)cc1)C1CCCN(C(=O)NCc2ccccc2)C1 (configuration not stated)	-
Cc1cc(F)ccc1NC1CN(C(=O)OC(C)(C)C)C1	-
COc1ccc(CC(=O)N2CC[C@@H](CC(=O)O)[C@@H](CCN3CCN(c4ccc(F)cc4)CC3)C2)cc1	-
O=C1CCC2(CCCN(c3ncc(Cl)cc3F)C2)CN1Cc1cccnc1 (configuration not stated)	28µM
CCc1ccccc1N/C=C(\C#N)c1nc(-c2ccc(C)c(C)c2)cs1	-
CCOc1ccc(Oc2ccc(Cl)cc2NC(=O)Cn2c(=O)c3c(ncn3C)n(C)c2=O)cc1	-
Cc1cc(NC(=O)Cc2ccsc2)ccc1N1CCCC1=O	-
Cc1cc(C(=O)NCc2ccc(F)cc2)c2c(C3CCNCC3)noc2n1	-
Cc1cccc(S(=O)(=O)Nc2nc3ccccc3nc2NCc2ccccc2Cl)c1	-
Cc1ccc(C(=O)N/N=C/C(C)c2ccccc2)c(C)c1 (configuration not stated)	-
CC(C)OCCCNC(=O)CC1=C2CCCCC2N(C(C)C)C1=O (configuration not stated)	-
Fc1cc(F)cc(Cc2nc3nccc(-c4cc5ccccc5o4)n3n2)c1	-
CC1(C(=O)Nc2nc(-c3c[nH]c4ccccc34)cs2)CC1(Cl)Cl (configuration not stated)	-
Cc1cc(C(=O)N2CCCCC2)c2c(C3CCNC3)noc2n1 (configuration not stated)	89µM
C=CCCC(CN1CCCOCC1)Oc1ccc(Cn2ccnc2)cn1 (configuration not stated)	-
COc1cc(Nc2ccc3nnc(-c4ccc(C)cn4)n3n2)cc(OC)c1OC	-
CCC(CC)CN1CC2(CCN(C(=O)CCc3cc(=O)[nH]o3)CC2)OC1=O	-
COCC1CCCN(Cc2nc(-c3ccccc3Cl)oc2C)C1 (configuration not stated)	-
COCCNC(=O)c1cc(NC(=O)C(C)C)cc2nc(C)ccc12	25µM
Cc1ccc(-c2nc(C(=O)N3CCN(Cc4ccc5c(c4)OCO5)CC3)no2)cc1	-
O=C(CC[C@@H]1CNC(=O)[C@@H]2C[C@H](NCc3ccccc3)CN12)NCc1ccc(F)cc1	-
Cc1noc(-c2cccn3c(CNC(=O)Cc4c[nH]c5ccccc45)nnc23)n1	-
CCC(CNC(=O)Cn1cnc2c1c(=O)n(C)c(=O)n2C)c1ccccc1 (configuration not stated)	-
O=C(NCCc1ccc(Cl)cc1)c1ccccn1	-
SMILES	KDM5B inhibitor
Cc1ccn2c(C(=O)N3CCCn4nc(C(O)CO)cc4C3)nnc2n1 (configuration not stated)	32µM
CN(C)c1cccc2c(C(=O)c3ccccc3)ccc(N(C)C)c12	-
COc1ccc(C(=O)NCc2nnc3ccc(-c4ccc(C)c(C)c4)nn23)cc1OC	-
CC1(C(=O)NCc2cccc(F)c2)CCCc2cnc(Nc3cccnc3)nc21 (configuration not stated)	-
O=C(NC1CC1)c1ccccc1OC1CN(C2CCC2)C1	-
Cc1noc(-c2ccccc2Cl)c1C(=O)N1CCC(Cc2ccccc2)CC1	-
CCN(CC)S(=O)(=O)c1ccc(N2CCN(C)CC2)c(NC(=O)c2ccccc2F)c1	-
O=C(CC1CCCN(c2cnn(CC3CC3)c(=O)c2)C1)N1CCN(c2ccccn2)CC1 (configuration not stated)	-
O=C(NCc1ccccc1)C1(CCO)CCN(c2ncccn2)C1 (configuration not stated)	28µM
S=C(Cc1nc(-c2ccc(C3CCCCC3)cc2)cs1)N1CCOCC1	-
Cc1ccsc1C(=O)NCC1Cn2cccc2CN1C (configuration not stated)	32µM
CCC(=O)N1CCc2nn(Cc3ccccc3)c(=O)n2CC1	-
Cc1cc(C)n2nc(N(Cc3ccc(C#N)cc3)S(=O)(=O)c3ccc(Cl)cc3)nc2n1	-
O=C(NCCc1ccc(Cl)cc1)c1nc(-c2cccc(C(F)(F)F)c2)c2ccccn12	25.1µM
COc1cccc(-c2ccnc3nc(Cc4ccc(F)cc4)nn23)c1	25.1µM
COCCn1cnc2ccc(-c3ccccc3C)nc2c1=O	-
Fc1ccccc1CSCc1ccc(-c2nc(-c3ccccc3)no2)o1	-
COc1cccc(CN2CCc3c(cc(C(=O)Nc4ccccc4)n3C)C2)c1	-
O=C1Cc2cc(-c3csc(NC4CC4)n3)ccc2N1	-
Cc1ccc(CNC2C3CC4CC(C3)CC2C4)s1 (configuration not stated)	-
COc1ccc(-c2nnc3ccc(NCC(C)C)nn23)nc1	35µM
CC(Cn1cncn1)Nc1ccc(-c2nc(Cc3ccc(F)cc3)no2)cn1 (configuration not stated)	25.1µM
COc1ccc(-c2cn(C)c(=O)n3cc(CN(C)C)nc23)cc1OC	35.5µM
O=C(NCCc1noc(-c2cccnc2)n1)NC1CCCCC1	-
O=C(Nc1cccc(Cl)c1)c1cnc2ccccc2n1	-
SMILES	KDM5B inhibitor
O=C(c1ccc(F)c(F)c1)N1C[C@@H](CO)[C@H](c2nc(C3CC3)no2)C1	-
CN1CCN(C(=O)c2cccs2)CC12CCNC(=O)CC2 (configuration not stated)	-
Cc1cccc(NC(=O)c2nc3ccccc3nc2N2CCOCC2)c1C	-
COc1ccccc1C(C)NC(=O)Cn1c(=O)c2c(ncn2C)n(C)c1=O (configuration not stated)	-
O=C(Cn1ccn2nc(-c3ccc4c(c3)OCO4)cc2c1=O)NCc1ccco1	-
COc1cccc(-c2nn3c(C(C)C)nnc3s2)c1OC	-
Cn1cc(-c2cc3c(ccn3Cc3ccncc3)c(N3CCOCC3)n2)cn1	-
CC(=O)Nc1cccc(CNC(=O)/C=C/c2sccc2C)c1	-
COc1ncccc1-c1cnc2[nH]cc(CC(=O)Nc3ccccc3)c2c1	35.5µM
O=C(Cc1c[nH]c2ccccc12)NCCc1ccc(F)cc1	-
Cc1nc2ccc(NC(=O)CC3C=CCC3)cc2s1 (configuration not stated)	-
c1cc(-c2ccnc3nc(C4CCCCC4)nn23)ccn1	31.6µM
CC(C)(C)c1ccc(C2CC2C(=O)N/N=C\C(Br)=C\c2ccccc2)cc1 (configuration not stated)	-
COc1cc(/C=C(/C#N)C(=O)OC(C)C)cc(Cl)c1OC	-
COCCCNc1nc2c(S(=O)(=O)c3ccccc3)nnn2c2ccccc12	79.4µM
Cc1cccc(N2CCN(C(=O)CN3CC4(CCCCC4)CC3=O)CC2)n1	32µM
O=C(CC[C@@H]1CNC(=O)[C@@H]2C[C@H](NCc3cccc(Cl)c3)CN12)NCc1ccc(F)cc1	-
CN1C(=O)c2cccn2CC1CNC(=O)c1cccs1 (configuration not stated)	-
O=c1cc(-c2ccccc2F)oc2ccc(F)cc12	-
O=C(NCc1ccco1)N1CCc2nc3cc(-c4ccccc4Cl)[nH]n3c(=O)c2C1	14.1µM
COc1ccc(NC(=O)c2cnc3c(c2)N(C(=O)CCc2ccccc2)CCC3)cn1	-
COc1cccc(Nc2nc(-c3ccc4c(c3)CCN4S(C)(=O)=O)cs2)c1	-
CC(=O)N1CC2(Cc3ccccc31)CN(C(=O)c1ccccc1Cl)C2	-
O=C(CSc1ccc2nnc(CCNC(=O)c3ccccc3)n2n1)Nc1ccccc1	-
COc1ccc(NC(=O)Cn2ccn3nc(-c4ccccc4)c(CO)c3c2=O)cc1OC	-
SMILES	KDM5B inhibitor
O=C(NCc1ccc(Cl)nc1)c1cccn2nccc12	35µM
O=C(O)CO[C@@H]1COCC[C@H]1NC(=O)c1ccccc1-c1ncn[nH]1	-
FC(F)(F)c1cccc(Nc2nc3nonc3nc2Nc2ccc(Cl)cc2)c1	-
Fc1cccc(-c2nc(CN3CCOCC3)co2)c1	-
COCCn1cnnc1SC(C)c1ccccc1Cl (configuration not stated)	-
Cc1cc2cc(CNC(=S)Nc3cccc(Br)c3)ccc2[nH]1	-
CC(C)c1nc2c(c(-c3ccc(Cl)cc3)n1)CCN(Cc1cccc3ccccc13)CC2	56.2µM
COCc1nc2nc(-c3ccccc3)c(-c3ccnc(OC)c3)cc2n1C	-

Source: PubChem BioAssay (National Center for Advancing Translational Sciences (NCATS))
